This is a sample that favours compounds with a hit; in the whole collection about 8.7% have one here.
Pf growth 48h: inhibits P. falciparum growth in the first generation, 48 h; P. falciparum luciferase growth in erythrocytes, 48 h; Potency, µM (top dose mostly 28.7 µM), for the others: top-dose activity change, negative = inhibition, actives largely listed as inhibitors; 5.9% of 310,000 active
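Here the parasites carry a stable luciferase gene and grow inside erythrocytes in Albumax-based RPMI medium with compound for one erythrocytic cycle. Activity is scored as loss of luminescent signal.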
Pf growth 96h: P. falciparum growth inhibition at 96 hours; P. falciparum luciferase reporter growth, 96 h; Potency, µM (titrated, usually from 28.7 µM), for the others: at the highest dose activity change, negative = inhibition, usual class: inhibitors; 6.9% of 320,000 active; AID 504834
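P. falciparum expressing integrated firefly luciferase grown in erythrocytes (2% hematocrit, 0.05% parasitemia final) with compounds for 96 hours at 37 C, 5% CO2. Growth inhibition read as loss of luminescence after adding luciferase detection reagent.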
AMA1-RON2 inh: AMA1-RON2 (P. falciparum) interaction inhibition; AID 720542; 0.2% of 360,000 active; AlphaScreen AMA1-biotinylated RON2 peptide binding; Potency, µM (top dose mostly 58.2 µM), for the others: at the highest dose activity change, negative = inhibition, hits mostly inhibitors;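 also: 0% = vehicle wells and -100% = peptide control; nearly all actives have a fitted effect of over 45% in size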
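AMA1 (3D7) with his tag at 25 nM final met compounds first, then biotinylated RON2 peptide at 25 nM; detection used donor plus acceptor beads, 10 µg/mL apiece, read by AlphaScreen after 30 min at room temperature.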
VACV mCherry inh: inhibitors of vaccinia virus infection (mCherry reporter signal). Vaccinia virus mCherry reporter infection, fluorescence. Potency, µM (top dose mostly 36.5 µM), for inactives: at the highest dose activity change, negative = inhibition, hits mostly inhibitors. 0.63% of 310,000 active. AID 720579; calls by dose curve; tested in A549 cells; also: nearly all actives have a fitted effect of over 35% in size
VACV Venus inh: vaccinia inhibition (Venus reporter) | Potency, µM (series often up to 36.5 µM), for inactives: at the highest dose activity change, negative = inhibition, actives largely listed as inhibitors | Vaccinia virus Venus reporter expression, fluorescence | 0.46% of 330,000 active; calls by dose curve; tested in A549 cells; also: nearly all actives have a fitted effect of over 30% in size
Active calls of the source: *; [ ] = another dose, or the depositor's remark. Unless noted, calls follow the shape of the dose curve; as a rule, active = well fitted curve in the direction sought with a large enough effect; inconclusive = small, poorly fitted or top-dose-only effect, or another doubt; inactive = no such curve, though single readings can be large; an effect the other way counts as inactive or inconclusive. Unless noted, % is scaled to controls: 0 for no effect and ±100 for the full control effect; potency is read from the fitted curve at half-maximal effect.

Screening C[C@@]12C(=O)N(Cc3ccccc3)CC(=O)N1[C@H]1c3cc(Cl)ccc3OC[C@@H]1[C@@H]2c1ccccc1 returned Pf growth 48h 9.3µM*, Pf growth 96h inconclusive, AMA1-RON2 inh -9%, VACV mCherry inh -3% and VACV Venus inh -7%.
Screening Cc1ccc(CNc2ncnc3sc(C(=O)N4CCC[C@H]4C(N)=O)c(C)c23)o1 returned VACV mCherry inh -8% and VACV Venus inh -2%.
Cc1cc(NS(=O)(=O)c2ccc(NC(=O)c3ccc([N+](=O)[O-])s3)cc2)nc(C)n1 was read as AMA1-RON2 inh -5%, VACV mCherry inh inconclusive and VACV Venus inh inconclusive.
Screening C=CCn1c(SCC(=O)c2[nH]c(C)c(C(=O)OC)c2C)nc2scc(-c3ccc(OC)c(OC)c3)c2c1=O returned Pf growth 48h inconclusive, Pf growth 96h 2.9µM*, AMA1-RON2 inh -4%[2.32 µM], VACV mCherry inh -13% and VACV Venus inh -18%.
COc1ccc2[nH]c(=O)cc(C(=O)O)c2c1 was read as Pf growth 48h 12%, Pf growth 96h inconclusive, AMA1-RON2 inh 22µM*, VACV mCherry inh 2% and VACV Venus inh -16%.
Screening CC(C)(C)NC[C@@H](O)COc1ccccc1C1CCCC1 returned Pf growth 48h 2.9µM* and Pf growth 96h 2.3µM*.
For COc1ccc(C2C(C(=O)N3CCC(C(N)=O)CC3)CC(=O)N2c2ccc(OC)cc2)cc1 (stereo not given) the results were Pf growth 48h inconclusive, Pf growth 96h 5.2µM*, AMA1-RON2 inh 9%, VACV mCherry inh inactive and VACV Venus inh -12%.
`Cc1onc(-c2ccccc2)c1C(=O)OCC(=O)N(C)c1c(N)n(Cc2ccccc2)c(=O)[nH]c1=O` gave Pf growth 48h inconclusive, Pf growth 96h 12µM*, AMA1-RON2 inh -7%, VACV mCherry inh -13% and VACV Venus inh -13%.
`CCCn1c(CN2CCN(C(=O)c3ccco3)CC2)nc2c1c(=O)n(C)c(=O)n2C` gave Pf growth 48h 0%, Pf growth 96h 4%, AMA1-RON2 inh 2%, VACV mCherry inh -10% and VACV Venus inh 2%.
For COc1ccc(N2c3ccccc3CN(Cc3ccccc3)[C@@H](C)[C@H]2Cc2cccnc2)cc1 the results were AMA1-RON2 inh 14µM*, VACV mCherry inh -26% and VACV Venus inh inconclusive.
`COc1cccc(NC(=O)Nc2ccncc2)c1` gave Pf growth 48h 10µM*, Pf growth 96h -6% and AMA1-RON2 inh 4%.
Cc1ccc(S(=O)(=O)N(C)Cc2ccc(-c3nnc4n3CCC4)cc2)cc1 was read as Pf growth 48h 10µM*, Pf growth 96h 11%, AMA1-RON2 inh 3%, VACV mCherry inh -1% and VACV Venus inh -24%.
Cc1ccc(S(=O)(=O)NC(C)(C)CSc2nnc(Nc3ccccc3)s2)cc1 was read as Pf growth 96h 12µM* and AMA1-RON2 inh -5%.
CCN1CCCC1CNC(=O)Cn1cnc2sc(C)c(S(=O)(=O)N3CCC(C)CC3)c2c1=O (stereo not given) was read as Pf growth 48h -2%, Pf growth 96h 6.6µM* and AMA1-RON2 inh -3%.
CCOc1cc(C2c3c(-c4ccccc4O)n[nH]c3C(=O)N2CCc2ccccc2)ccc1O (stereo not given) was read as VACV mCherry inh -17% and VACV Venus inh -19%.
For Clc1ccc(Nc2nc(N3CCOCC3)nc(N3CCOCC3)n2)cc1Cl the results were Pf growth 48h inconclusive, Pf growth 96h 13µM* and AMA1-RON2 inh -11%.
`Cc1nc(NC(=O)c2ccco2)sc1-c1csc(Nc2ccc(Cl)cc2Cl)n1` gave Pf growth 48h inconclusive, Pf growth 96h 8.3µM*, AMA1-RON2 inh 21%, VACV mCherry inh -23% and VACV Venus inh inconclusive.
Screening CCc1ccc(S(=O)(=O)NCc2csc(-c3cccnc3)n2)s1 returned Pf growth 48h 1%, Pf growth 96h 0.74µM*, AMA1-RON2 inh -3%, VACV mCherry inh -11% and VACV Venus inh -17%.
For NS(=O)(=O)c1ccc(CCNCc2cc(Br)ccc2OCc2ccccc2)cc1 the results were Pf growth 48h 13µM*, Pf growth 96h -18%, AMA1-RON2 inh -11%, VACV mCherry inh -20% and VACV Venus inh inconclusive.
COC(=O)C1=CN(Cc2ccc(OC)c(OC)c2)C=C(C(=O)OC)C1c1ccc(O)cc1 was read as Pf growth 48h inconclusive, Pf growth 96h 52% and AMA1-RON2 inh -3%.
`COc1ccc(C2C(Oc3ccccc3)C(=O)N2c2cc(C)ccc2C)cc1OC` (stereo not given) gave Pf growth 48h -19%, Pf growth 96h -27%, AMA1-RON2 inh 9%, VACV mCherry inh -9% and VACV Venus inh -11%.
Screening COc1ccccc1-c1nnc(SC/C(O)=C(\C#N)c2nc3ccccc3[nH]2)n1C1CCCCC1 returned Pf growth 48h inconclusive, Pf growth 96h inconclusive, AMA1-RON2 inh 41%, VACV mCherry inh -10% and VACV Venus inh -20%.
CN(C)CCNC(=O)C(=O)NCC(c1cccnc1)N1CCN(c2ccccc2)CC1 (stereo not given) was read as VACV mCherry inh 3% and VACV Venus inh -8%.
`COC(=O)c1cc(S(=O)(=O)NCC2CCN(Cc3ccccc3F)CC2)c[nH]1` gave Pf growth 48h 15%, Pf growth 96h 27%, AMA1-RON2 inh 9%, VACV mCherry inh -6% and VACV Venus inh -7%.
Cc1ccc(C(C(=O)NC2CCCCC2)N(Cc2ccco2)C(=O)Cc2c[nH]c3ccccc23)o1 (stereo not given) was read as Pf growth 48h 13µM*, Pf growth 96h inconclusive and AMA1-RON2 inh -18%.
For O=C(C1CCCCC1)N1CCN(c2ccnc3cc(Cl)ccc23)CC1 the results were Pf growth 48h 1.9µM*, Pf growth 96h 3.3µM*, AMA1-RON2 inh 0%, VACV mCherry inh -25% and VACV Venus inh -12%.
`CCOc1ccc(CNC(=O)CCS(=O)(=O)Cc2ccc(C)cc2)cc1OC` gave Pf growth 48h 7%, Pf growth 96h 58%, AMA1-RON2 inh 5%, VACV mCherry inh -28% and VACV Venus inh -14%.
Screening O=C(CSc1nc(O)cc(=O)n1-c1ccccc1)NC1CCCCC1 returned Pf growth 48h 2.6µM*, AMA1-RON2 inh 8% and VACV Venus inh -16%.
For COCCNc1nc(-c2cc(C)n(CCc3ccc(OC)cc3)c2C)cs1 the results were Pf growth 48h 2.6µM*, Pf growth 96h inconclusive and AMA1-RON2 inh -8%.
Screening CCOc1cc2c(cc1OCC)C(CC(=O)O)N(C(=O)Nc1ccc(Br)c(C)c1)CC2 (stereo not given) returned VACV mCherry inh inactive and VACV Venus inh -16%.
Screening CCOC(=O)c1c(S(=O)(=O)N2CCC(C(=O)Nc3ccc(C)cc3C)CC2)c(C)n(C)c1C returned VACV mCherry inh 1% and VACV Venus inh 6%.
Screening Oc1ccc(Br)cc1-c1cc(-c2ccc(Cl)cc2)n[nH]1 returned Pf growth 48h 1.2µM*, AMA1-RON2 inh 87% and VACV Venus inh inconclusive.
